# The supplement of paper PMC10037445
# In all, about 2,900 compounds were measured (“NF-kB SEAP reporter activity, fold change vs agonist alone”: median about 0.99, highest 2% from about 2.6 on). The full list was thinned out, with the highest values kept by preference.
# What was measured:
# [1] = system: RAW-Dual; assay: NF-kB SEAP reporter activity, fold change vs agonist alone; higher = enhanced NF-kB activity
# Summary of the method: (§1)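 Library stock was pin-tooled at 50 nL into 384-well plates of RAW-Dual macrophages (50,000 cells/well, DMEM), followed 1 h later by a PRR agonist, and the cells were kept at 37 °C, 5% CO2. Supernatant collected after 20 hours was read for IRF by QuantiLuc luminescence and for NF-κB by QuantiBlue absorbance at 620 nm. Reporter activity is fold change over agonist-alone wells, and a well counted as cytotoxic when its IncuCyte confluency was below 70% of agonist controls in both mask sets.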
# [2] = system: RAW-Dual; assay: NF-kB SEAP reporter activity, fold change vs agonist alone; cytotoxicity flag (confluency mask): not cytotoxic; higher = enhanced NF-kB activity
# Summary of the method: as §1
# [3] = system: RAW-Dual; assay: NF-kB SEAP reporter activity, fold change vs agonist alone; cytotoxicity flag (confluency mask): cytotoxic (confluency <70% of control); higher = enhanced NF-kB activity
# Summary of the method: as §1
# [4] = agonist: ODN 1826 (TLR9) 0.5 ug/mL
# [5] = agonist: Pam2CSK4 (TLR2/6) 0.1 ug/mL
# [6] = agonist: Pam3CSK4 (TLR2/1) 0.1 ug/mL
# [7] = library stock concentration (final ~1000-fold dilution): 10 mM, cytotoxicity flag (confluency mask): cytotoxic (confluency <70% of control), agonist: MPLA (TLR4) […]
# [8] = library stock concentration (final ~1000-fold dilution): 10 mM, cytotoxicity flag (confluency mask): not cytotoxic, agonist: Imiquimod (TLR7) […]
# [9] = library stock concentration (final ~1000-fold dilution): 10 mM, cytotoxicity flag (confluency mask): not cytotoxic, agonist: MPLA (TLR4) […]
smiles,measurement,setting,value
CCC(=O)OC(OP(=O)(CCCCc1ccccc1)CC(=O)N1CC(C2CCCCC2)CC1C(=O)O)C(C)C (configuration not stated),NF-kB SEAP reporter activity,"[1]; library stock concentration (final ~1000-fold dilution): 10 mM water, cytotoxicity flag (confluency mask): not cytotoxic, agonist: Imiquimod (TLR7) […]",0.795
same,NF-kB SEAP reporter activity,"[1]; library stock concentration (final ~1000-fold dilution): 10 mM water, cytotoxicity flag (confluency mask): not cytotoxic, agonist: MPLA (TLR4) […]",0.935
CCC(=O)OC(OP(=O)(CCCCc1ccccc1)CC(=O)N1CC(C2CCCCC2)CC1C(=O)O)C(C)C (configuration not stated) (library stock concentration (final ~1000-fold dilution): 10 mM water),NF-kB SEAP reporter activity,[2]; agonist: LPS (TLR4) 0.1 ug/mL,0.941
same,NF-kB SEAP reporter activity,[2]; [4],1.05
same,NF-kB SEAP reporter activity,[2]; [5],1.01
same,NF-kB SEAP reporter activity,[2]; [6],0.946
CN(C)c1ccc(O)c2c1CC1CC3C(N(C)C)C(=O)C(C(N)=O)=C(O)C3(O)C(=O)C1=C2O (configuration not stated),NF-kB SEAP reporter activity,"[1]; library stock concentration (final ~1000-fold dilution): 5 mM, cytotoxicity flag (confluency mask): not cytotoxic, agonist: Imiquimod (TLR7) […]",1.25
same,NF-kB SEAP reporter activity,"[1]; library stock concentration (final ~1000-fold dilution): 5 mM, cytotoxicity flag (confluency mask): not cytotoxic, agonist: MPLA (TLR4) […]",0.933
CN(C)c1ccc(O)c2c1CC1CC3C(N(C)C)C(=O)C(C(N)=O)=C(O)C3(O)C(=O)C1=C2O (configuration not stated) (library stock concentration (final ~1000-fold dilution): 5 mM),NF-kB SEAP reporter activity,[2]; agonist: LPS (TLR4) 0.1 ug/mL,1.03
same,NF-kB SEAP reporter activity,[2]; [4],1.15
same,NF-kB SEAP reporter activity,[2]; [5],0.833
same,NF-kB SEAP reporter activity,[2]; [6],0.759
CN(C)CCC=C1c2ccccc2C(C)(C)c2ccccc21.Cl,NF-kB SEAP reporter activity,[1]; [7],1.4
CN(C)CCC=C1c2ccccc2C(C)(C)c2ccccc21.Cl (library stock concentration (final ~1000-fold dilution): 10 mM),NF-kB SEAP reporter activity,[3]; agonist: LPS (TLR4) 0.1 ug/mL,1.45
same,NF-kB SEAP reporter activity,[3]; [4],0.727
same,NF-kB SEAP reporter activity,[3]; [5],0.53
same,NF-kB SEAP reporter activity,[3]; [6],0.8
O=C(NO)c1cnc(NC2(c3ccccc3)CC2)nc1,NF-kB SEAP reporter activity,"[1]; library stock concentration (final ~1000-fold dilution): 10 mM, cytotoxicity flag (confluency mask): cytotoxic (confluency <70% of control), agonist: Imiquimod (TLR7) […]",1.46
same,NF-kB SEAP reporter activity,[1]; [7],2.22
O=C(NO)c1cnc(NC2(c3ccccc3)CC2)nc1 (library stock concentration (final ~1000-fold dilution): 10 mM),NF-kB SEAP reporter activity,[3]; agonist: LPS (TLR4) 0.1 ug/mL,2.94
same,NF-kB SEAP reporter activity,[3]; [4],1.6
same,NF-kB SEAP reporter activity,[3]; [5],0.654
same,NF-kB SEAP reporter activity,[3]; [6],1.4
CC(C)NCC(O)COc1ccc(COCCOC(C)C)cc1.O=C(O)/C=C/C(=O)O (configuration not stated),NF-kB SEAP reporter activity,[1]; [8],0.869
same,NF-kB SEAP reporter activity,[1]; [9],1.02
CC(C)NCC(O)COc1ccc(COCCOC(C)C)cc1.O=C(O)/C=C/C(=O)O (configuration not stated) (library stock concentration (final ~1000-fold dilution): 10 mM),NF-kB SEAP reporter activity,[2]; agonist: LPS (TLR4) 0.1 ug/mL,1.05
same,NF-kB SEAP reporter activity,[2]; [4],0.873
same,NF-kB SEAP reporter activity,[2]; [5],0.984
same,NF-kB SEAP reporter activity,[2]; [6],1.03
Cc1ccc(-c2c(-c3nn(C)c4ncnc(N5CCC(N6CCCCC6)C5)c34)cnn2C)cc1 (configuration not stated),NF-kB SEAP reporter activity,[1]; [8],0.947
same,NF-kB SEAP reporter activity,[1]; [9],1.09
Cc1ccc(-c2c(-c3nn(C)c4ncnc(N5CCC(N6CCCCC6)C5)c34)cnn2C)cc1 (configuration not stated) (library stock concentration (final ~1000-fold dilution): 10 mM),NF-kB SEAP reporter activity,[2]; agonist: LPS (TLR4) 0.1 ug/mL,1.57
same,NF-kB SEAP reporter activity,[2]; [4],0.856
same,NF-kB SEAP reporter activity,[2]; [5],1.21
same,NF-kB SEAP reporter activity,[2]; [6],1.16
Cc1nc(Nc2ncc(C(=O)Nc3c(C)cccc3Cl)s2)cc(N2CCN(CCO)CC2)n1.O (library stock concentration (final ~1000-fold dilution): 10 mM),NF-kB SEAP reporter activity,[2]; agonist: LPS (TLR4) 0.1 ug/mL,1.33
same,NF-kB SEAP reporter activity,[2]; [4],0.661
same,NF-kB SEAP reporter activity,[2]; [5],0.283
same,NF-kB SEAP reporter activity,[2]; [6],0.215
Cc1nc(Nc2ncc(C(=O)Nc3c(C)cccc3Cl)s2)cc(N2CCN(CCO)CC2)n1.O,NF-kB SEAP reporter activity,[1]; [8],0.326
same,NF-kB SEAP reporter activity,[1]; [9],0.715
CC1OC(OC2CCC3(C)C(CCC4(C)C3C=CC35OCC6(CCC(C)(C)CC63)C(O)CC45C)C2(C)CO)C(O)C(OC2OC(CO)C(O)C(O)C2O)C1O (configuration not stated),NF-kB SEAP reporter activity,[1]; [7],0.319
CC1OC(OC2CCC3(C)C(CCC4(C)C3C=CC35OCC6(CCC(C)(C)CC63)C(O)CC45C)C2(C)CO)C(O)C(OC2OC(CO)C(O)C(O)C2O)C1O (configuration not stated) (library stock concentration (final ~1000-fold dilution): 10 mM),NF-kB SEAP reporter activity,[3]; agonist: LPS (TLR4) 0.1 ug/mL,0.221
same,NF-kB SEAP reporter activity,[3]; [4],0.257
same,NF-kB SEAP reporter activity,[3]; [5],0.0991
same,NF-kB SEAP reporter activity,[3]; [6],0.143
NC(=O)c1ccccn1,NF-kB SEAP reporter activity,[1]; [9],1.08
NC(=O)c1ccccn1 (library stock concentration (final ~1000-fold dilution): 10 mM),NF-kB SEAP reporter activity,[2]; agonist: LPS (TLR4) 0.1 ug/mL,1.07
same,NF-kB SEAP reporter activity,[2]; [4],0.942
same,NF-kB SEAP reporter activity,[2]; [5],1.06
same,NF-kB SEAP reporter activity,[2]; [6],0.836
Clc1ccc(N/N=C(\c2ccccc2)c2ccccn2)nc1 (library stock concentration (final ~1000-fold dilution): 10 mM),NF-kB SEAP reporter activity,[2]; agonist: LPS (TLR4) 0.1 ug/mL,4.59
same,NF-kB SEAP reporter activity,[2]; [4],1.18
same,NF-kB SEAP reporter activity,[2]; [5],0.556
same,NF-kB SEAP reporter activity,[2]; [6],1.76
Clc1ccc(N/N=C(\c2ccccc2)c2ccccn2)nc1,NF-kB SEAP reporter activity,[1]; [8],1.5
same,NF-kB SEAP reporter activity,[1]; [9],2.77
C=C1CC23CCC4C(C)(C(=O)O)CCCC4(C)C2CCC1C3 (configuration not stated) (library stock concentration (final ~1000-fold dilution): 10 mM),NF-kB SEAP reporter activity,[2]; agonist: LPS (TLR4) 0.1 ug/mL,0.821
same,NF-kB SEAP reporter activity,[2]; [4],0.749
same,NF-kB SEAP reporter activity,[2]; [5],0.65
same,NF-kB SEAP reporter activity,[2]; [6],0.646
C=C1CC23CCC4C(C)(C(=O)O)CCCC4(C)C2CCC1C3 (configuration not stated),NF-kB SEAP reporter activity,[1]; [8],0.739
same,NF-kB SEAP reporter activity,[1]; [9],0.753
COc1ccc(CCCOC(Cn2ccnc2)c2ccc(OC)cc2)cc1.Cl (configuration not stated),NF-kB SEAP reporter activity,[1]; [8],0.901
same,NF-kB SEAP reporter activity,[1]; [9],1.28
COc1ccc(CCCOC(Cn2ccnc2)c2ccc(OC)cc2)cc1.Cl (configuration not stated) (library stock concentration (final ~1000-fold dilution): 10 mM),NF-kB SEAP reporter activity,[2]; agonist: LPS (TLR4) 0.1 ug/mL,0.82
same,NF-kB SEAP reporter activity,[2]; [4],0.588
same,NF-kB SEAP reporter activity,[2]; [5],0.572
same,NF-kB SEAP reporter activity,[2]; [6],0.84
Cl.Cn1cc(C(=O)Nc2ccc3c(c2)OCCO3)c2ccccc2c1=O,NF-kB SEAP reporter activity,[1]; [8],1.2
same,NF-kB SEAP reporter activity,[1]; [9],1.41
Cl.Cn1cc(C(=O)Nc2ccc3c(c2)OCCO3)c2ccccc2c1=O (library stock concentration (final ~1000-fold dilution): 10 mM),NF-kB SEAP reporter activity,[2]; agonist: LPS (TLR4) 0.1 ug/mL,2.21
same,NF-kB SEAP reporter activity,[2]; [4],1.48
same,NF-kB SEAP reporter activity,[2]; [5],1.09
same,NF-kB SEAP reporter activity,[2]; [6],1.29
COc1cc(C(=O)O)ccc1NC(=O)C1NC(CC(C)(C)C)C(C#N)(c2ccc(Cl)cc2F)C1c1cccc(Cl)c1F (configuration not stated),NF-kB SEAP reporter activity,[1]; [8],0.74
same,NF-kB SEAP reporter activity,[1]; [9],0.697
